# Source: PubChem
# ST2 IL33 inh – blocks human ST2 binding to IL-33. hit rate 2.3% among 78,000. inhibition, % for hits at 17 µM. AlphaLISA ST2-Fc/biotin-IL-33 interaction, 1 h; in the data active = inhibition above about 30%
# Target sequence (Q01638 whole entry, looked up): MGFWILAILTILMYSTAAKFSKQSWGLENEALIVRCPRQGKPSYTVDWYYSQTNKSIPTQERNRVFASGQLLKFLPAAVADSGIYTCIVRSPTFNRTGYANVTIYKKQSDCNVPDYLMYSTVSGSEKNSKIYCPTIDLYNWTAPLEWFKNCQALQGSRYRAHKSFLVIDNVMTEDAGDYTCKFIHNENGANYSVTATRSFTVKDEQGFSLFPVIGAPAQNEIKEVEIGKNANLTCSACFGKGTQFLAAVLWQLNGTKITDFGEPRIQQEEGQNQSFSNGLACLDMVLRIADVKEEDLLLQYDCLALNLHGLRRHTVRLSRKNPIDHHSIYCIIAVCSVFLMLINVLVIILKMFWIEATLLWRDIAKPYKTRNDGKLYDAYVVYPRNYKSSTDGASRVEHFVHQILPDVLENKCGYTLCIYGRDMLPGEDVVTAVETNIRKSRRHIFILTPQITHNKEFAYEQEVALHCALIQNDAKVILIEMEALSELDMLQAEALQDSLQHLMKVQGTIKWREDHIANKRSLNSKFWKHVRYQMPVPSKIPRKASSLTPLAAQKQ
# * = called active by the depositor; i = inactive; ! = not active in a repeat. Many of the other results were omitted from the sample, so hits are more common in it than they were.
SMILES,ST2 IL33 inh
COc1ccc(/C=C2\N=C(c3ccccc3C)OC2=O)cc1,i
CCOC(=O)c1sc2ncnc(NCCc3ccc(OC)c(OC)c3)c2c1C,i
CC(C)C1(O)C=C2C(=O)CC3C(C)(C(=O)O)CCCC3(C)C2CC1 (stereo not drawn),30%*
Cc1cc(C(F)(F)F)nc(NCc2ccco2)n1,i
CCOc1ccc2[nH]cc(C(=O)c3ccc(OC)cc3)c(=O)c2c1,i
CN(Cc1ccco1)S(=O)(=O)c1ccc2c(c1)oc(=O)n2C,i
Cc1ccc(N2C(=O)NC3CC2(C)Oc2ccc(Cl)cc23)cc1 (stereo not drawn),i
CCC(C)NC(=O)c1cc2cc3ccc(Cl)cc3nc2o1 (stereo not drawn),31%*!
O=C1CCN(C2CC(=O)N(c3ccc(Cl)cc3)C2=O)[C@@H]2CCCC[C@@H]12 (stereo partly drawn),i
C=CCn1c(SCC(=O)Nc2sc3c(c2C(=O)OCC)CCC3)nc2ccccc2c1=O,i
O=S(=O)(c1ccc([C@@H]2Nc3ccc(Br)cc3[C@@H]3C=CC[C@@H]32)cc1)N1CCOCC1,i
O=C1Cc2cc(-c3ccc4c(c3)OCO4)ccc2N1,i
O=C(O)c1ccc2c(c1)C1C=CCC1C(c1ccc(Br)cc1)N2 (stereo not drawn),i
CCc1ccc(-c2nc(CSCC(=O)N3CCN(CC)CC3)c(C)o2)cc1,i
O=C(O)c1cc2c3c(c1)C1C=CCC1C(c1ccc(F)cc1)N3CC1CC=CC21 (stereo not drawn),i
O=C1NC(=O)/C(=C\c2ccc(-c3cccc(C(=O)O)c3)o2)S1,i
Cc1cccc(CSc2nncc3ccccc23)c1,i
O=C(c1ccc(Cl)cc1OC1CCN(C/C=C/c2ccco2)CC1)N1CCCCC1,i
CCN(CC)CCCNCc1cccc(C)c1,i
COCCCNC(=O)c1cc2c(=O)n3cccc(C)c3nc2n1C,i
NC(=O)CC[C@H](N)C(=O)O,i
COc1cccc(Nc2cc(C)nc3c(C)cccc23)c1,i
C=CCC1(CC=C)CCCN1C(=O)c1cn(CC2COc3ccccc3O2)nn1 (stereo not drawn),i
COc1ccc(CN2C[C@H](O)C[C@H]2c2nc(-c3ccc(F)cc3)no2)c(OC)c1OC,47%*
CC1=C(C(N)=O)C(c2ccccc2)n2nc(SCc3ccccc3)nc2N1 (stereo not drawn),i
SMILES,ST2 IL33 inh
Cc1ccc(C)c(S(=O)(=O)N2CCN(c3nc(C)cc(Nc4ccccc4)n3)CC2)c1,i
Cn1c(=O)cc(SCC(=O)NCC2(c3ccccc3)CCCC2)c2ccccc21,i
O=S(=O)(c1cccc(Cl)c1Cl)N1CCOCC1,i
CC(=O)c1c(C)oc2c(Cl)cc(NS(=O)(=O)c3c(C)cc(C)cc3C)cc12,i
COc1ccc(/C=C2\SC(=O)N(CC(=O)N3CCCCC3)C2=O)cc1OC,i
CC1CCc2cc(F)ccc2N1S(=O)(=O)c1ccc([N+](=O)[O-])cc1 (stereo not drawn),36%*
COc1cc(OC2OC(COC3OCC(O)(CO)C3O)C(O)C(O)C2O)c2c(-c3ccc(O)c(O)c3)cc(=O)oc2c1 (stereo not drawn),33%*
COc1ccc(C(=O)c2ccccc2)c(OCC(=O)N(C)C)c1,i
COc1ccc(-c2c(C#N)c(N)nc(SCC(N)=O)c2C#N)cc1,i
COc1ccc(N2CC(C(=O)NCC3CCCO3)CC2=O)cc1 (stereo not drawn),i
O=C(O)CCC(=O)N1N=C(c2ccc(Br)cc2)CC1c1ccccc1Cl (stereo not drawn),i
O=c1[nH]c(NCCCO)nc2c1C1(CCCCC1)Cc1ccccc1-2,i
COc1ccc(-c2cc3ccccc3[nH]2)cc1,i
Cc1ccc(NS(=O)(=O)c2ccc3[nH]c(=O)c(=O)[nH]c3c2)cc1Cl,i
COc1cc(C)nc(N(CCC(C)C)S(=O)(=O)c2ccc(C)cc2)n1,i
Cc1cnc(N2CCC(O)(c3ccccc3)CC2)nc1N(C)C,35%*
O=C(Nc1ccc(N2CCCC2)cc1)c1cc(Br)ccc1Cl,34%*
CCc1ccc(S(=O)(=O)N=C2C=CC(=O)c3ccccc32)cc1,49%*
Cc1cc(C)c(S(=O)(=O)N=C2C=CC(=O)c3ccccc32)c(C)c1,39%*
CN(C)C1CCCN(C(=O)CCc2nc3cccnc3n2C)CC1 (stereo not drawn),i
COc1ccc(C[C@@H]2NC(=O)[C@@H]3C[C@@H](NC(=O)Nc4cccc(SC)c4)CCN3C2=O)cc1,33%*
COc1ccc(Nc2cc(C)nc(Nc3ccc(NC(=O)CC4CCCC4)cc3)n2)cc1,30%*
CN(Cc1nccn1Cc1ccccc1)c1ncnc2[nH]ccc12,i
COc1cc(NC(=O)c2ccccc2Cl)c(OC)cc1Cl,i
COc1ccc(-c2cc(F)cc3c2OC(CNC(=O)c2cccc(Cn4nc(C)cc4C)c2)C3)nn1 (stereo not drawn),i
SMILES,ST2 IL33 inh
Nc1nc(-c2ccccc2)cs1,i
Nc1ccc(C(=O)Nc2ccc(-c3nc4ccc(NC(=O)c5ccc(N)cc5)cc4[nH]3)cc2)cc1,30%*
CC(=O)N1CCN(CCc2ccccc2)CC1,i
Cc1nc2ccccc2c(C(=O)O)c1C(=O)O,i
O=C(c1cccnc1)N1CCC(C2CCN(Cc3cccc(F)c3F)CC2)C1 (stereo not drawn),i
Cc1cc(NCCO)n2c(nc3ccccc32)c1C#N,i
CC(C)c1ccc(Nc2c(-c3ccco3)nc3ccccn23)cc1,i
CC(C)(C)c1ccc(S(=O)(=O)Nc2ccccn2)cc1,i
CS(=O)(=O)NC1CCN(Cc2cccn2-c2nccs2)CC1,i
COc1ccc(CN2C[C@H](O)C[C@H]2c2nc(CS(=O)(=O)c3ccc(C)cc3)no2)cc1,i
CC(C)c1ccc(C(=O)Nc2ccccc2C(N)=O)cc1,i
CC(=O)Nc1ccc(-c2ccc(=O)n3c2[C@@H]2C[C@@H](CN(C(=O)Nc4ccc(Cl)cc4)C2)C3)cc1,i
COc1cc(C(=O)N2N=C(c3ccccc3)CC2c2ccc(N(C)C)cc2)cc(OC)c1OC (stereo not drawn),48%*
CCOc1ccc(Nc2c(OCC)c(=O)c2=O)cc1,i
O=C1NC(=O)N(c2ccccc2)C(=O)C1C(c1ccccc1)c1ccccc1 (stereo not drawn),i
CCC(=O)N1CCc2cc(Br)cc(S(=O)(=O)Nc3cccc(F)c3)c21,i
CCC(C(=O)Nc1cc(S(=O)(=O)N(CC)CC)ccc1OC)c1ccccc1 (stereo not drawn),i
O=[N+]([O-])c1ccc(C2Nc3c(cccc3[N+](=O)[O-])C3C=CCC32)cc1 (stereo not drawn),45%*
CC(=O)Nc1ccc(N=Cc2cc(Br)cc(Cl)c2O)cc1,i
CCOc1ccc2c(=O)c(-c3ccc(F)cc3)c(C)oc2c1,i
Cc1cc(NC(=O)C(C)Oc2ccccc2)nc2c1c(=O)oc1ccccc12 (stereo not drawn),i
O=C(Nc1ccc2nc[nH]c2c1)c1ccccc1C1CCNC1 (stereo not drawn),i
Cc1cccc(C2=N/C(=C\c3ccc(Br)cc3)C(=O)O2)c1,i
COc1ccc(C(=O)N[C@H]2C[C@@H](c3nc(-c4ccc(OC(F)(F)F)cc4)no3)N(C)C2)cc1,i
CC(=O)Nc1ccc(CN2CCN(c3ccc(Cl)cc3)CC2)cc1,i
O=C(CSc1nc2c(sc3ccccc32)c(=O)n1CC1CCCO1)Nc1ccc(F)cc1 (stereo not drawn),i
O=C(O)CN1C(=O)S/C(=C\c2ccco2)C1=O,74%*
CSc1ccc(NC(=O)c2sc3nc(-c4ccc(F)cc4)ccc3c2N)cc1,44%*
COCCN(CCOC)CC[C@@H]1CC[C@H](O)[C@@H](C(=O)Nc2ccccc2)O1,38%*
